# Source: PubChem BioAssay AID488890 (Southern Research Specialized Biocontainment Screening …, 2010)
# Among all 320,000 compounds or so, about 1,300 (0.41%) were called active. Another 3% or so got no clear call; they are omitted. No rule for the calls is given here. Not all results are given here. Measured potencies and affinities stand elsewhere.
# Assay: growth inhibition of non-replicating M. tuberculosis (AID 488890);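 also: plate controls were DMSO cells for no effect and high antibiotic wells for full effect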
# Conditions: Mycobacterium tuberculosis non-replicating, at 25 µM, stronger effect = higher value
row,SMILES,inhibition [%]
1,O=C(CCc1nnc(CCCCc2ccccc2)o1)NCCC1CCCCO1 (centres undefined),15.1
2,CCCNC(=O)N1CCN(S(=O)(=O)c2ccc3c(c2)OCCO3)CC1,1.44
3,CCCNC(=O)NC(=O)CN1CCCC1c1ccc2c(c1)OCCO2 (centres undefined),-16.2
4,CCOC(=O)c1c(CC(C)C)csc1/N=C/C1C(=O)CC(C)(C)CC1=O,-10.2
5,OCC1(Cc2ccc(F)cc2)CCCN(CCCC(F)(F)F)C1 (centres undefined),-19.8
6,Cc1ccc(S(=O)(=O)N2[C@@H](c3ccc4c(c3)OCO4)C(C(=O)O)=C[C@H]2C(C)(C)C)cc1,41.7
7,CC1Cc2ccccc2N1C(=O)COC(=O)c1cc(Br)ccc1O (centres undefined),62.7
8,O=C(CCC(=O)N1CCN(c2ccccn2)CC1)c1cccs1,-4.25
9,O=C(CCC(=O)c1cccs1)c1cccs1,68.8
10,Cc1ccc(NC(=O)N2CCCCCC2)c(C)c1,-16.7
11,Cc1cccc(-c2c3c(=O)n(C)c(=O)n(C)c3cn2-c2ccc(O)cc2)c1,-12.8
12,CC(C)NC(=O)c1cc(-n2cnnc2)ccc1Cl,2.78
13,CCOC(=O)C1=C(c2ccccc2)NC(=O)NC1c1ccc(OCC#N)c(OC)c1 (centres undefined),-4.72
14,COC(=O)c1ccc(CNC(=O)c2ccc(COc3ccccc3)cc2)cc1,10.8
15,CCOC(=O)C1=C(c2ccccc2)NC(=O)NC1c1ccc(OC)c(OC)c1 (centres undefined),2.41
16,CCOC(=O)C1=C(c2ccccc2)Nc2ncnn2C1c1ccc(C(=O)O)cc1 (centres undefined),1.92
17,Cc1cc(C(=O)Nc2cc(C)on2)on1,6.65
18,C=C/C(C)=C/CC1C(=C)CCC2C(C)(C(=O)O)CCCC12C (centres undefined),0.01
19,C=C[C@]1(C)C=C2CC[C@H]3[C@@](C)(CCC[C@@]3(C)C(=O)O)[C@@H]2CC1,43.7
20,O=C(O)C1CCN(S(=O)(=O)c2ccc(N3CCOCC3)c([N+](=O)[O-])c2)CC1,-8.22
21,Cc1ccc(N(C(=O)CNC(=O)c2ccco2)C(C(=O)NCC2CCCO2)c2ccccc2)cc1C (centres undefined),16
22,CCNC(=O)C(C)Sc1ccc(Cl)cc1 (centres undefined),25.6

row,SMILES,inhibition [%]
1,COc1ccc(-c2nnn(CC(=O)N(C3CCCCC3)C(C)C(=O)NC3CCCC3)n2)cc1OC (centres undefined),34.8
2,COc1ccc(-c2nnn(CC(=O)NC(=O)NC3CCCCC3)n2)cc1OC,2.95
3,CC(C)CCn1c(=O)c(C(=O)Nc2ccccc2S(N)(=O)=O)c(O)c2ccccc21,17.2
4,CCCCCn1c(=O)c(C(=O)Nc2ccccc2C)c(O)c2ccccc21,-22.9
5,CCCCCn1c(=O)c(C(=O)Nc2cccc(C)n2)c(O)c2ccccc21,-21.5
6,CCOC(=O)Cc1csc(NC(=O)c2c(O)c3c(n(CC(C)C)c2=O)CCCC3)n1,44.2
7,Cc1ccc(S(=O)(=O)N(C)C)cc1NC(=O)c1c(-c2c(F)cccc2Cl)noc1C,-9.18
8,CCOc1ccccc1C(=O)Nc1nccs1,5.93
9,CCOc1cccc2cc(C(=O)Nc3cc(C)on3)c(=O)oc12,75.1
10,O=C(Nc1nccs1)c1ccc(Cl)cc1[N+](=O)[O-],0.86
11,O=C(Nc1nccs1)c1cc(Cl)ccc1[N+](=O)[O-],12.9
12,Nc1nnc(-c2ccccc2F)s1,1
13,O=C(/C=C/c1ccc(Cl)cc1)Nc1ccccc1N1CCOCC1,-7.86
14,O=c1[nH]c(=O)n(Cc2ccco2)c(O)c1/C=N/N1CCCCC1,1.03
15,COCCN=C1NN=C(c2ccc(C)c([N+](=O)[O-])c2)CS1,-8.83
16,N/C(=N\OC(=O)CCC1CCCC1)c1ccncc1,60.9
17,N/C(=N\OC(=O)CC1CCCCC1)c1cccnc1,73
18,OCCN1CCN(c2nc(NCc3ccco3)c3ccccc3n2)CC1,9.79
19,Cc1ccc(OCCN2CCN(c3nc(NCc4ccco4)c4ccccc4n3)CC2)cc1,62.8
20,Cc1ccc(CS(=O)(=O)c2ncc(Cl)c(C(=O)Nc3ccc(OC(F)F)cc3)n2)cc1,-1.41
21,CN(c1ccccc1)S(=O)(=O)c1ccc(NC(=O)c2nc(S(C)(=O)=O)ncc2Cl)cc1,56
22,CCS(=O)(=O)c1ncc(Cl)c(C(=O)Nc2ccc(S(=O)(=O)N3CCCC(C)C3)cc2)n1 (centres undefined),58.5

row,SMILES,inhibition [%]
1,CCc1ccc(NC(=O)c2nc(S(=O)(=O)Cc3ccccc3)ncc2Cl)cc1,0.81
2,CCN(c1ccccc1)S(=O)(=O)c1ccc(NC(=O)c2nc(S(C)(=O)=O)ncc2Cl)cc1,37.2
3,CCC1CCCCN1S(=O)(=O)c1ccc(NC(=O)c2nc(S(C)(=O)=O)ncc2Cl)cc1 (centres undefined),66.2
4,Cc1ccc(F)cc1NC(=O)N1CCCN(C(=O)OC(C)(C)C)CC1,-10.3
5,O=C(CSc1ncn[nH]1)Nc1c(F)cc(F)cc1Br,-11.1
6,Cc1ccc(NC(=O)CC(C)c2ccccc2)cc1S(=O)(=O)N1CCOCC1 (centres undefined),10.4
7,O=C(O)CNC(=S)N(Cc1ccccc1)Cc1cccnc1,6.66
8,O=C(CSc1nncs1)Nc1nccs1,-27.1
9,COCCN1CCn2c(nc3cc(NC(=O)Cn4nc(C)c5ccccc5c4=O)ccc32)C1,-5.63
10,COc1ccc(OCCNc2cc(N3CCOCC3)ccc2[N+](=O)[O-])cc1,26.3
11,COc1ccc(OCCNc2cc(N3CCCCC3)ccc2[N+](=O)[O-])cc1,72.4
12,Cc1ccsc1C(=O)C1CCCN(Cc2sc(N(C)C)nc2Cl)C1 (centres undefined),-9.22
13,CC1CC(c2ccccc2)n2nc(NC(=O)c3ccco3)nc2N1 (centres undefined),3.85
14,CC1CCCC(NC(=O)CCCn2ncn3c(cc4occc43)c2=O)C1C (centres undefined),-13.3
15,CC1Cc2ccccc2N1C(=O)c1ccc(N2CCCCC2)c([N+](=O)[O-])c1 (centres undefined),20.8
16,Cc1ccc2sc3ccc(NC(=O)c4ccccc4Cl)cc3c(=O)c2c1,-1.36
17,Cc1ccc(C(=O)N[C@H](C(=O)NC2CCCCC2)C(C)C)cc1,15.5
18,Cc1ccc(C(=O)N[C@H](C(=O)NC2CCCCCCC2)C(C)C)cc1,-6.5
19,CN(C)c1cc[n+](CC(=O)N2c3ccccc3Sc3ccccc32)cc1,6.94
20,CC1(c2cc(C(F)(F)F)n3nc(C(=O)O)cc3n2)CC1,-1.85
21,Fc1ccc(Oc2cnc3ccccc3n2)cc1,75.1
22,CCC(=O)Nc1nc2ccccc2n1CCN1CCOCC1,2.63

row,SMILES,inhibition [%]
1,CCC(=O)Nc1nc2ccccc2n1CCN(CC)CC,12.6
2,CCn1c(NCc2ccccc2Cl)nc2ccccc21,26.2
3,CCC(=O)Nc1nc2ccccc2n1CCN(C)C,28.6
4,CCS(=O)(=O)c1nc2ccccc2n1Cc1ccccc1Cl,17.3
5,Cc1nc2ccccc2n1Cc1ccc(Cl)cc1,16.2
6,Cc1ccc(CNC(=O)c2nnn(-c3cccc(C)c3)c2N)cc1,27.4
7,O=c1c2ccccc2nnn1COc1ccc(F)cc1Cl,33
8,N#CC(C#N)=C1NC2(CCCCC2)Cc2ccccc21,-7.74
9,CN(CC(=O)Nc1cccc(F)c1)C(=O)c1ccc(C2SCCS2)cc1,16
10,COc1ccc(NC(=O)c2cnc(SCC(=O)NCCc3ccccc3)n(C)c2=O)cc1,-6.78
11,COc1ccccc1C(=O)N(CCC1CCCN1C)c1nc2ccccc2s1 (centres undefined),12.9
12,CCCCn1c(N)c(N(CCOC)C(=O)c2sc3cc(F)ccc3c2Cl)c(=O)[nH]c1=O,-5.03
13,NS(=O)(=O)c1ccc(NC(=O)COC(=O)COc2ccc3ccccc3c2)cc1,34.3
14,O=C(CSc1n[nH]c(=O)n1Cc1ccco1)Nc1ccccc1,-4.65
15,CCN1C(=O)C(CC(=O)Nc2ccc(Br)cc2)N(CCCc2ccccc2)C1=S (centres undefined),41.5
16,Cc1ccc(NC(=O)O/N=C/c2ccc(F)cc2)cc1,4.77
17,O=C(Nc1ccccc1)ON=C1CCCC1,69.3
18,O=C(COc1cc2oc(=O)c3c(c2cc1Cl)CCC3)Nc1cccnc1,5.55
19,COc1ccccc1-c1cc(C(F)(F)F)nc(S(=O)(=O)CCCC(=O)O)n1,44.3
20,Cc1ccc(-c2cc(C(F)F)nc(N3CCOCC3)n2)cc1,17.6
21,COc1ccc(-c2cc(C(F)(F)F)nc(S(=O)(=O)CCC(=O)N3CCOCC3)n2)cc1,79
22,CCOC(=O)CSc1nc(-c2ccccc2)cc(C(F)(F)F)n1,69.6

row,SMILES,inhibition [%]
1,Cc1ccc(-c2cc(C(F)F)nc(N3CCC(C)CC3)n2)cc1,8.45
2,CCOC(=O)CCSc1nc(-c2ccccc2)cc(C(F)(F)F)n1,8.6
3,COc1ccc(-c2cc(C(F)(F)F)nc(N)n2)cc1,6.01
4,Cc1cc(NC(=O)CCS(=O)(=O)c2nc(-c3ccccc3)cc(C(F)(F)F)n2)no1,41.1
5,O=C1OC[C@H]2CCCN2C(=O)[C@@H](CC(=O)N(CCO)Cc2ccccc2)C/C=C\C[C@H]1Cc1ccc(F)cc1,47.4
6,O=C1NNC(c2ccccc2)=N/C1=C\c1ccccc1,-6.71
7,CSc1ccccc1C(=O)NCCCOC(C)C,-17.5
8,O=C(O)/C=C/C(=O)NCCCc1ccccc1,18.7
9,CC1=C(C(=O)OCCOC(C)C)C(c2cc3c(cc2Br)OCO3)C2=C(CCCC2=O)N1 (centres undefined),12.9
10,COc1cc(CC(CC(=O)O)CC(C)OCc2ccccc2)cc(OC)c1 (centres undefined),24.2
11,O=C(Nc1ccc2nc3n(c(=O)c2c1)CCCC3)c1cccc([N+](=O)[O-])c1,-20.7
12,O=C(c1ccc2c(=O)n3c(nc2c1)CCCCC3)N1CCN(c2ccc([N+](=O)[O-])cc2)CC1,25.7
13,CN(Cc1cccc(F)c1)C(=O)c1ccc2c(=O)n3c(nc2c1)CCC3,-4.16
14,COc1ccc(CN(C)C(=O)c2ccc3c(=O)n4c(nc3c2)CCC4)cc1,-3.83
15,COc1ccc(COC(=O)c2ccc3c(=O)n4c(nc3c2)CCC4)cc1F,-0.76
16,CC(OC(=O)c1ccc2c(=O)n3c(nc2c1)CCC3)C(N)=O (centres undefined),-8.53
17,O=C(NNC(=O)c1ccccc1Cl)c1ccc2c(=O)n3c(nc2c1)CCC3,1.89
18,O=C(COc1ccccc1Cl)NNC(=O)c1ccc2c(=O)n3c(nc2c1)CCC3,-23
19,CC1CCCCN1S(=O)(=O)c1ccc(S(=O)(=O)N2CCCC2)cc1 (centres undefined),4.73
20,CCOc1ccc(CCNS(=O)(=O)c2cc3c(cc2C)NC(=O)CO3)cc1OCC,16.2
21,O=C(Cc1cccc2ccccc12)Nc1ccccc1Br,12.5
